For test [1], the system named is C33A. In words: Primary qHTS to identify gynecologic anti-cancer compounds using libraries of approved drugs and bioactive compounds (AID 1345084). Also: nearly all actives have a fitted effect of over 55% in size. The settings on record: Gynecologic cancer cell panel viability, ATPlite luminescence, 48 h; series mostly up to 57.5 µM. The method, boiled down:
(§1)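 Five-point cytotoxicity, 48 h drug exposure at 37 C, 5% CO2, on cells seeded 16 h beforehand. ATP content read by ATPlite luminescence.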
Background: qHTS replaces the single test concentration by a dilution series.

Test [2] concerns CASKI. Described as above. Conditions: Gynecologic cancer cell panel viability, ATPlite luminescence, 48 h; series mostly up to 57.5 µM. The gist of the method:
as §1

In test [3] the test system is Es-2. Described as above. The settings on record: Gynecologic cancer cell panel viability, ATPlite luminescence, 48 h; series mostly up to 57.5 µM. The gist of the method: as §1
(In general: In ATP-based viability assays light output follows the ATP content of the culture.)

The subject of test [4] is HeLa. Described as above. Conditions: Gynecologic cancer cell panel viability, ATPlite luminescence, 48 h; series mostly up to 57.5 µM. The method, boiled down:
as §1

For test [5], the system named is Hek293T. Described as above. Conditions: Gynecologic cancer cell panel viability, ATPlite luminescence, 48 h, control line for the selectivity index; series mostly up to 57.5 µM. The method, boiled down: as §1
The test system of test [6] is JEG-3. The test is described as above. Conditions: Gynecologic cancer cell panel viability, ATPlite luminescence, 48 h; series mostly up to 57.5 µM. The gist of the method:
as §1

The subject of test [7] is OV90. The description is as above. Conditions: Gynecologic cancer cell panel viability, ATPlite luminescence, 48 h; series mostly up to 57.5 µM. The gist of the method:
as §1

Test [8] concerns PA-1. The description is as above. Conditions: Gynecologic cancer cell panel viability, ATPlite luminescence, 48 h; series mostly up to 57.5 µM. The method, boiled down: as §1
Test [9] concerns SKOV3. Described as above. The settings on record: Gynecologic cancer cell panel viability, ATPlite luminescence, 48 h; series mostly up to 57.5 µM. The method, boiled down:
as §1

Test [10] relates to Tov112D. Described as above. Conditions: Gynecologic cancer cell panel viability, ATPlite luminescence, 48 h; series mostly up to 57.5 µM. The gist of the method: as §1
In test [11] the test system is Tov-21-G. The test is described as above. Conditions: Gynecologic cancer cell panel viability, ATPlite luminescence, 48 h; series mostly up to 57.5 µM. The gist of the method:
as §1

Test [12] is described as follows: qHTS assay to identify inhibitors of the type 1 interferon - major histocompatibility complex class I in skeletal muscle: Counter screen cell viability and HiBit confirmation (AID 1347412). Also: nearly all actives have a fitted effect of over 60% in size. The settings on record: iHSKM muscle cells + IFN-b, HiBiT or CellTiter-Glo, 24 h. The method, boiled down: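 HLA-B*08:01–HiBiT knock-in immortalized human myoblasts (C25cl48) stimulated with 4.0 ng/ml human IFN-beta and dosed with compound in a 12-point 1:3 titration (top final 46 uM). After 24 hrs at 37 C, HiBiT lytic luminescence or CellTiter Glo ATP read out.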

In PubChem BioAssay (NCATS) one finds Potency, activity change, negative = inhibition and activity change, negative = cytotoxicity data, which are given here for 13 molecules.

Results filed as inconclusive are left out. A number with no mark means an inactive call. Activity calls are given as the source filed them. Calls follow the shape of the dose curve; as a rule, active = well fitted curve in the direction sought with a large enough effect; inconclusive = small, poorly fitted or top-dose-only effect, or another doubt; inactive = no such curve, though single readings can be large; an effect the other way counts as inactive or inconclusive.
% is scaled to controls: 0 for no effect and ±100 for the full control effect; potency is read from the fitted curve at half-maximal effect.

Regarding `C=C1CN(Cc2ccc(C(=O)Nc3ccccc3N)cc2)C(=O)c2ccccc21`, the Potency in [1] is 2820 nM (active); in test [2], 4470 nM (active); in [3], 5010 nM (active); in test [4], 3550 nM (active); in test [5], 2240 nM (active); in [6], 5620 nM (active). Also, the Potency is 6310 nM (active) in test [7], 2240 nM (active) in test [8], 1410 nM (active) in test [9] and 3980 nM (active) in test [10].

As to `CC(C)=CCC/C(C)=C/CO[C@@H]1O[C@H](CO)[C@@H](O)[C@H](O)[C@H]1O`, the Potency entry in test [1], in test [2], in test [3], in test [4], in test [5] and in test [6] was “inactive” each time. For the same molecule, the Potency entry in test [7], in test [8], in [11] and in test [10] was “inactive” in each case.

With `C[C@@H]1CC[C@]2(C(=O)O[C@@H]3O[C@H](CO)[C@@H](O)[C@H](O)[C@H]3O)CC[C@]3(C)C(=CCC4[C@@]5(C)C[C@@H](O)[C@H](O)[C@](C)(C(=O)O)C5CC[C@]43C)[C@@H]2[C@]1(C)O` (stereo partly specified), the Potency entry in test [1], in test [2], in test [3], in [4], in test [5] and in test [6] was “inactive” in each case. Besides, the Potency result in test [7], in test [9], in [11] and in [10] was “inactive” in each case.

Consider `CCC(COC)n1nnc2c(Nc3ccc(OC)cc3C)nc(C)cc21` (stereo unspecified), for which the Potency entry in [1], in test [2], in test [3], in [4], in test [5] and in test [6] was “inactive” in each case. The Potency entry in test [7], in [8], in test [11] and in [10] was “inactive” each time.

With `OC[C@@]1(O)CO[C@@H](OC[C@H]2O[C@@H](Oc3c[nH]c4ccccc34)[C@H](O)[C@@H](O)[C@@H]2O)[C@@H]1O`, the Potency entry in test [1], in test [2], in [3], in test [4], in [5] and in [6] was “inactive” in each case. Moreover, the Potency entry in test [7], in test [8], in test [11] and in test [10] was “inactive” each time.

Consider `CCC(O)(C(=O)OCc1ccccc1NC(=O)CCC(=O)O)C(C)O` (stereo unspecified), for which the Potency entry in [1], in [2], in test [3], in test [4], in [5] and in [6] was “inactive” throughout. The Potency result in test [7], in test [8], in [11] and in [10] was “inactive” throughout.

Take `C/C=C/C=C/C(O)=C1\C(=O)[C@]2(C)C3C(C(=O)CC/C=C/C)=C(O)C4(C)C1[C@]1(C)O[C@@]4(O)[C@@]3(C)O[C@@]12O`: the Potency result in [1], in test [2], in test [3], in test [4], in test [5] and in test [6] was “inactive” in each case. For the same molecule, the Potency entry in [8], in test [9], in test [11] and in [10] was “inactive” each time.

Take `C[C@]1(CO)CCC[C@]2(C)C3=C(CCC12)COC3` (stereo partly specified): the Potency entry in test [1], in [2], in test [3], in test [4], in test [5] and in test [6] was “inactive” each time. In addition, the Potency entry in test [7], in [8], in [9], in test [11] and in [10] was “inactive” in each case.

On to `CCO[C@@H]1OC(=O)C[C@@H]1NC(=O)[C@@H]1CCCN1C(=O)[C@@H](NC(=O)c1ccc(N)c(Cl)c1)C(C)(C)C`, for which the Potency entry in test [1], in test [2], in test [3], in test [4], in test [5] and in test [6] was “inactive” each time. Besides, the Potency result in [7], in [8], in test [9], in [11] and in test [10] was “inactive” each time.

As to `O=C(N/N=C/c1ccc(O)c(O)c1)c1cc2ccccc2cc1O`, the Potency result in test [1], in [2], in [3], in test [4], in [5] and in test [6] was “inactive” in each case. The Potency result in test [7], in [8], in test [9] and in test [10] was “inactive” throughout.

As to `COc1ccc(N2CCOCC2)c2sc(NC(=O)N3CCC(C)(O)CC3)nc12`, the Potency entry in [1], in [2], in test [3], in test [4], in test [5] and in [6] was “inactive” throughout. In addition, the Potency entry in [7], in test [8], in test [9], in test [11] and in test [10] was “inactive” throughout.

In the case of `Cc1ccc([N+](=O)[O-])cc1S(=O)(=O)N(C)/N=C/c1cnc2ccc(Br)cn12`, the Potency in [1] is 316 nM (active); in [2], 316 nM (active); in test [3] it was 398 nM (active); in test [4] it was 316 nM (active); in test [5], 316 nM (active); in test [8] it was 199 nM (active). In addition, the figures for the Potency in test [10] and in [12] (HiBiT) were 355 nM (active) and 49.7 nM (active), respectively. In test [12] (Viability, at 45.9 µM (top of the series)), the activity change, negative = inhibition was -5.21%.

For the molecule `C[C@@H]1O[C@@H](O[C@H]2[C@H](O)[C@@H](O)[C@H](O[C@H]3[C@H](O[C@H]4CC[C@@]5(C)C(=CC[C@@H]6C5CC[C@]5(C)[C@@H]7[C@H](C[C@@H]65)O[C@]5(CC[C@@](C)(CO[C@@H]6O[C@H](CO)[C@@H](O)[C@H](O)[C@H]6O)O5)[C@H]7C)C4)O[C@H](CO)[C@@H](O)[C@@H]3O)O[C@@H]2CO)[C@H](O)[C@H](O)[C@H]1O` (stereo partly specified), the activity change, negative = cytotoxicity in [1] was 1.06% [at 11.6 µM]; in [2], 21.1% [at 11.6 µM]; in test [3], 3.9% [at 11.6 µM]; in test [4], 6.34% [at 11.6 µM]; in [5] it was -9.56% [at 11.6 µM]; in test [6], 4.71% [at 11.6 µM]. Moreover, the results for the activity change, negative = cytotoxicity in test [7] and in test [10] were 5.27% [at 11.6 µM] and 13% [at 11.6 µM], respectively. The Potency in [8] is 1780 nM (active).
